Compounds with a hit are over-represented: about 11% of the library has one in this group of screens.
PK Bst – Pyruvate Kinase. purified pyruvate kinase, luminescence ATP production; ribose 5-phosphate activator present at AC10. Potency, µM. 1.2% of 51,000 active. AID 361, 2006; in the data active = potency below about 11 µM; inconclusive = mostly about 12 µM to 25 µM;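 the screen sought inhibitors and activators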
ERK AVP block – qHTS Assay for Inhibitors of the ERK Signaling Pathway using a Homogeneous Screening Assay | HEK293-V1b, vasopressin-stimulated pERK AlphaScreen | Potency, µM (top dose mostly 57.5 µM), hits mostly inhibitors | 0.99% of 72,000 active | AID 995, 2007; also: nearly all actives have a fitted effect of over 55% in size
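Overnight-seeded V1b-HEK293 cells in 1% FBS got compound, then vasopressin (25 nM final, 5 min, 37C), then lysis buffer. AlphaScreen detection of phospho-ERK; activity normalized to basal and full-stimulation controls.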
Luciferase inh – qHTS Assay for Inhibitors of Firefly Luciferase | purified firefly luciferase, luminescence, 8 min | Luciferin 4-monooxygenase (Photinus pyralis), P08659 | Potency, µM (titrated, usually from 57.1 µM), hits mostly inhibitors | 2.2% of 72,000 active; also: nearly all actives have a fitted effect of over 40% in size
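Luminescence read-out after 8 min at room temperature; enzyme reaction used luciferin plus 10 uM ATP (linear range) in imidazole buffer pH 7.2 with KCl, MgCl2, Tween 20 and BSA. Each sample was run as a titration.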
HADH2 inh – qHTS Assay for Inhibitors of HADH2 (Hydroxyacyl-Coenzyme A Dehydrogenase, Type II). 3-hydroxyacyl-CoA dehydrogenase type-2 (Homo sapiens), Q99714. 3.4% of 73,000 active. recombinant HADH2, NADH fluorescence, beta-hydroxybutyryl-CoA. AID 886, 2007. Potency, µM (highest dose often 57.1 µM), usual class: inhibitors; also: nearly all actives have a fitted effect of over 60% in size
Target sequence (Q99714 whole entry, looked up, one chain of several): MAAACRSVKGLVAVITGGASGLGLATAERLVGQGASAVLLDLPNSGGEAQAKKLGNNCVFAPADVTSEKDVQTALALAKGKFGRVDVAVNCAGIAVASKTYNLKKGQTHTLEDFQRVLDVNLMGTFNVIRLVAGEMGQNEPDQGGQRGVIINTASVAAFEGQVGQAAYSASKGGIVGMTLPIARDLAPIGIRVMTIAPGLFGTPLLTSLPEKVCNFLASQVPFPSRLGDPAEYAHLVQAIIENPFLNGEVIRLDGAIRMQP
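20 nM HADH2 + cpd, 15 min RT; add 1 mM NAD+/90 uM beta-hydroxybutyryl-CoA; kinetic fluorescence 360/450 nm, 4 min. Tris-HCl pH 9.0, 0.01% Tween-20.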
HSD17B inhib – qHTS Assay for Inhibitors of HSD17B4, hydroxysteroid (17-beta) dehydrogenase 4; recombinant HSD17B10, NADH fluorescence kinetic; Potency, µM (titrated, usually from 57.1 µM), most hits filed as inhibitors; 7.6% of 75,000 active; AID 893, 2007;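 also: the protocol describes HADH2 (HSD17B10) and not the HSD17B4 of the title; nearly all actives have a fitted effect of over 70% in size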
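Enzyme plus compound, 15 min room temperature; substrate mix added (NAD+ 1 mM, beta-hydroxybutyryl-CoA 90 uM final); plates read kinetically for NADH fluorescence. HADH2 was His-tagged, E. coli-derived, 20 nM.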
ALOX15 inhib – qHTS Assay for Inhibitors of 15-hLO (15-human lipoxygenase). purified 15hLO-1, xylenol orange hydroperoxide absorbance. 1.4% of 74,000 active. Potency, µM (doses to about 57.1 µM), hits mostly inhibitors. Polyunsaturated fatty acid lipoxygenase ALOX15 (Homo sapiens), P16050; also: nearly all actives have a fitted effect of over 55% in size
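Purified human 15hLO-1 (40 nM final) in 25 mM Hepes pH 7.5, 0.01% Triton X-100 was preincubated with compound 15 min at room temperature, then reacted 6 min with 50 uM arachidonic acid; hydroperoxide detected by Fe-XO, 573/405 nm absorbance ratio.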
Large screens that a line does not name were inactive. Unless noted, calls follow the shape of the dose curve; as a rule, active = well fitted curve in the direction sought with a large enough effect; inconclusive = small, poorly fitted or top-dose-only effect, or another doubt; inactive = no such curve, though single readings can be large; an effect the other way counts as inactive or inconclusive.

Clc1ccc2nc3ccccn3c2c1	HADH2 inh inconclusive, HSD17B inhib 32µM
CC(C)CCOC(=O)/C=C/c1ccccc1	none (no result: PK Bst, Luciferase inh)
Cc1cccc(CSc2nncc(=O)[nH]2)c1	none
O=c1cc(O)cc(/C=C\c2ccc(O)c(O)c2)o1	ERK AVP block inconclusive, HADH2 inh 0.25µM, HSD17B inhib 13µM, ALOX15 inhib 0.79µM (no result: PK Bst)
Cc1cccc(S(=O)(=O)C(C#N)c2nc3ccccc3nc2N2CCCC2)c1 (stereo not given)	HADH2 inh inconclusive, HSD17B inhib 31.6µM, ALOX15 inhib inconclusive
COc1ccccc1N1CCN(CCCCN2C(=O)CCC2=O)CC1	none (no result: PK Bst)
Nc1nc(N)c(N=Nc2ccc(C(=O)O)c(O)c2)c(N)n1	HADH2 inh inconclusive (no result: PK Bst)
CC1=C(C)CC(c2ccccc2)C(C(=O)c2ccccc2O)C1 (stereo not given)	none (no result: PK Bst, Luciferase inh)
COC(=O)c1ccccc1NC(=O)NCc1ccco1	ERK AVP block inconclusive
CCCN1C(=O)/C(=C2\SC(N3CCCCC3)=NC2=O)c2ccccc21	PK Bst inconclusive, ERK AVP block inconclusive, Luciferase inh 16µM
Cc1cc(NS(=O)(=O)c2ccccc2)cc(Cl)c1O	HADH2 inh 25µM, HSD17B inhib inconclusive, ALOX15 inhib inconclusive (no result: PK Bst)
CCOC(=O)c1oc2ccc3c(c2c1C)C(=O)CC1(CCN(C(=O)OCC)CC1)O3	none (no result: PK Bst, ERK AVP block, Luciferase inh)
COC(=O)[C@@]1(Cc2ccc(F)cc2)[C@H]2c3cc(C(=O)N4CCCC4)n(CCN4CNCC4=O)c3C[C@H]2CN1C(=O)c1ccccc1	none (no result: PK Bst, Luciferase inh, ALOX15 inhib)
COc1cccc(NC(=O)c2oc3ccccc3c2NC(C)=O)c1	HSD17B inhib 6.3µM
COC(=O)c1cc(COc2ccc3ccc(=O)oc3c2)c(C)o1	HADH2 inh 6.31µM, HSD17B inhib 25.1µM
COc1ccc2oc(=O)c(NC(=O)C3CCCCC3)cc2c1	HSD17B inhib 5µM
O=C(NC1CCCCCC1)C1c2ccccc2C(=O)N1Cc1ccco1 (stereo not given)	none
COCCn1c(=O)c(-c2ccc(OC)cc2)nc2cnc(Oc3ccccc3)nc21	HSD17B inhib 25µM (no result: PK Bst)
Cc1csc2nc(CSc3ccc(Cl)cc3)cn12	Luciferase inh inconclusive, HADH2 inh 10µM, HSD17B inhib inconclusive (no result: PK Bst)
CCCCC#CC1C=CC(OC(C)=O)C(COC(C)=O)O1 (stereo not given)	HADH2 inh inconclusive (no result: PK Bst, Luciferase inh)
COc1cccc(-c2cncnc2NCc2ccc(OC)cc2OC)c1	none (no result: PK Bst)
C#CCCCO/N=C1/[C@H]2O[C@@H]2[C@@H](O)[C@H]2[C@H]1CCn1c(=O)n(Cc3cc4c(cc3Cl)OCO4)c(=O)n12	none (no result: PK Bst)
CCOC(=O)c1sc(=NC(=O)c2cc(OC)c(OC)c(OC)c2)n(C)c1C	HADH2 inh inconclusive, HSD17B inhib 16µM
NC(=S)SCCC(=O)O	none (no result: PK Bst)
Cc1[nH]nc2c1C(c1cccc(O)c1)C1=C(CC(C)(C)CC1=O)N2 (stereo not given)	HADH2 inh inconclusive, HSD17B inhib 32µM
Cc1nc2ccccc2c2oc(C(=O)NCCN3CCCCC3C)cc12 (stereo not given)	ERK AVP block inconclusive, HSD17B inhib 25µM (no result: PK Bst)
COc1ccc(C(=O)[C@H](Br)[C@H](Br)C(=O)O)cc1	none (no result: PK Bst)
COC(=O)NC(c1ccc2ccccc2c1)C(C(C)=O)C(=O)OC (stereo not given)	none (no result: PK Bst, Luciferase inh)
CCN1C(=O)[C@H]2[C@H]3[C@H](O)[C@H](O)C/C(=N/O[C@@H]4O[C@@H](COC(C)=O)[C@@H](OC(C)=O)[C@@H](OC(C)=O)[C@H]4OC(C)=O)[C@H]3CC[C@@H]2C1=O	none (no result: PK Bst)
CC(C(=O)NC1CCCC1)N(Cc1ccco1)C(=O)c1snc(C(=O)NC2CCCC2)c1N (stereo not given)	HSD17B inhib 32µM
Cc1nc2ccccc2c(=O)n1/N=C/c1cn(-c2ccccc2)nc1-c1cccs1	ERK AVP block inconclusive, Luciferase inh 3.2µM (no result: PK Bst)
CCOc1ncccc1C(=O)Nc1ccc(Cl)cc1	PK Bst 3.8
C=CCn1c(NCc2ccc3c(c2)OCO3)nc2ccccc21	none (no result: PK Bst)
O=C(c1cccc(F)c1)N1CCN(C(=O)c2cc(-c3ccc(Cl)cc3Cl)on2)CC1	ERK AVP block inconclusive, HSD17B inhib inconclusive, ALOX15 inhib 16µM (no result: PK Bst)
CN(C)c1ccc(-c2nc(Nc3ccncc3)c3ccccc3n2)cc1	ERK AVP block 16µM, Luciferase inh 0.4µM (no result: PK Bst)
N#CCCn1c(=O)c(-c2cccs2)nc2cnc(Nc3ccccc3)nc21	none (no result: PK Bst)
Cn1c(SCC(=O)N2CCOCC2)nc2sc3c(c2c1=O)CCCC3	none
Cc1cccc(NS(=O)(=O)c2ccc(Oc3ccccc3)cc2)n1	HSD17B inhib 31.6µM
Cc1oc(C)c2c(=O)ccc3c(c12)OC(N)=C(C#N)C3c1ccccc1Cl (stereo not given)	HADH2 inh inconclusive, HSD17B inhib inconclusive, ALOX15 inhib inconclusive
CC(C)C[C@@H](CC(=O)N[C@H](CC(=O)N[C@@H]1CCNC[C@H]1C(=O)N[C@H](CC(=O)N[C@@H](CCC(=O)O)CC(=O)O)Cc1ccccc1)C(C)C)NC(=O)[C@@H]1CNCC[C@H]1N	none (no result: PK Bst, ERK AVP block, Luciferase inh, HSD17B inhib, ALOX15 inhib)
COc1ccccc1NC(=O)Cn1nnc(-c2ccccc2NC(=O)c2cccs2)n1	HSD17B inhib 32µM, ALOX15 inhib inconclusive
O=C(Oc1ccc2c(c1)OCO2)c1cc2c(s1)CCC2	Luciferase inh inconclusive, HSD17B inhib 16µM, ALOX15 inhib 20µM
N#Cc1cc2c(=O)n3ccccc3nc2n(CCCn2ccnc2)c1=N	HSD17B inhib inconclusive
COc1ccc(CNc2ccc3cn[nH]c3c2)c(OC)c1OC	HSD17B inhib 25µM (no result: PK Bst)
Cc1nc(NC2CCCCC2)c2nc(-c3ccccc3)n(CCN3CCCCC3)c2n1	ERK AVP block inconclusive, HADH2 inh inconclusive, HSD17B inhib 12.6µM, ALOX15 inhib inconclusive (no result: PK Bst, Luciferase inh)
Cc1cc(NS(=O)(=O)c2ccc(-c3ccccc3)cc2)no1	none
CCOc1ccccc1Oc1c(C)oc2c(CN3CCN(CCO)CC3)c(O)ccc2c1=O	HSD17B inhib 32µM
COCCn1c(=O)c(-c2cccs2)nc2cnc(N3CCNCC3)nc21	HSD17B inhib 25.1µM (no result: PK Bst)
CN(C)Cc1ccccc1-c1ccc2ncnc(N(C)C)c2c1	none (no result: PK Bst)
CCC/C=C(\CCC)C(NS(=O)(=O)c1ccc(C(F)(F)F)cc1)c1ccc(-c2ccccc2)cc1 (stereo not given)	none (no result: PK Bst, Luciferase inh, ALOX15 inhib)
O=C(NC12CC3CC(CC(C3)C1)C2)c1ccccc1O	HADH2 inh inconclusive, HSD17B inhib 25µM
Cc1noc(C)c1-c1nc(NC2CCNCC2)c2ccccc2n1	none (no result: PK Bst)
COC(=O)[C@@]1(Cc2ccc(OC)cc2)[C@H]2c3cc(C(=O)N(C)C)n(Cc4nc5ccccc5[nH]4)c3C[C@H]2CN1C(=O)c1ccccc1	HSD17B inhib 20µM (no result: PK Bst, Luciferase inh, ALOX15 inhib)
CN(C)c1ccc(-c2nccc(NCCN3CCOCC3)n2)cc1	HSD17B inhib 32µM (no result: PK Bst)
CCC(=O)N(Cc1cc2cc(OC)ccc2[nH]c1=O)c1cccc(C)c1	HADH2 inh inconclusive, HSD17B inhib 25µM
CC(C)Cn1c(N)c(C(=O)COC(=O)c2cc(-c3ccccc3)nc3ccccc23)c(=O)n(C)c1=O	HSD17B inhib 25.1µM (no result: PK Bst, Luciferase inh, HADH2 inh, ALOX15 inhib)

Screening data deposited in PubChem by National Center for Advancing Translational Sciences (NCATS).
